# Several values for one entry are separate records, joined by “and”; a condition that tells them apart may be missing. Equal values may be shown once. Values without a mark were called inactive. Inconclusive results are not listed. Activity calls are given as the source filed them. Unless noted, calls follow the shape of the dose curve; as a rule, active = well fitted curve in the direction sought with a large enough effect; inconclusive = small, poorly fitted or top-dose-only effect, or another doubt; inactive = no such curve, though single readings can be large; an effect the other way counts as inactive or inconclusive.
# What was measured:
# [1] = Drug repurposing screens with cells derived from glioblastoma tumor samples (AID 1345199); conditions: GBM patient neurospheres viability, ATP luminescence, 48 h; also: nearly all actives have a fitted effect of over 40% in size; also: potency is read from the fitted curve at half-maximal effect; as to activity, negative = cell killing: % is scaled to controls: 0 for no effect and ±100 for the full control effect
# Method in brief: (§1)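 Four patient lines of CD133+ GBM neurospheres were screened at several concentrations; hits were retested in those lines plus three slower-growing GBM lines, using 48-hour treatment and ATP-based viability.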
# astro = control astrocytes; experiment: as above; conditions: viability, ATP luminescence, 48 h; series mostly up to 45.9 µM
# Method in brief: as §1
# [2] = qHTS assay to identify inhibitors of the type 1 interferon - major histocompatibility complex class I in skeletal muscle: Counter screen cell viability and HiBit confirmation (AID 1347412); conditions: iHSKM muscle cells + IFN-b, HiBiT or CellTiter-Glo, 24 h; Potency: HiBiT; Viability, at 45.9 µM (top of the series); also: % is scaled to controls: 0 for no effect and ±100 for the full control effect; nearly all actives have a fitted effect of over 60% in size
# Method in brief: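 Duplicate plates, pinned identically: one read for HiBiT-tagged endogenous HLA-B luminescence, the other for ATP-content viability via CellTiter Glo. Cells were genome-engineered human myoblasts given 4 ng/ml IFN-b; compounds 12-pt, 1:3 from 46 uM final; 24 hr exposure.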
# [3] = target: Nuclear receptor subfamily 1 group I member 2 (Rattus norvegicus) (UniProt Q9R1A7); experiment: qHTS assay for small molecule activators of the rat pregnane X receptor (rPXR) signaling pathway (AID 651751; call rule not given here; also: 0% is about no effect); conditions: rPXR reporter cells, luciferase (One-Glo), 24 h
# [4] = qHTS assay for small molecule activators of the human pregnane X receptor (PXR) signaling pathway (AID 720659; call rule not given here; also: 0% is about no effect); conditions: DPX-2 HepG2 CYP3A4-luciferase, 24 h; series mostly up to 92.3 µM
# [5] = at 45.9 µM (top of the series), tumour line D
# [6] = at 46.1 µM (top of the series), tumour line C
# [7] = at 45.9 µM (top of the series), tumour line B
# Chain of Nuclear receptor subfamily 1 group I member 2 (Rattus norvegicus) (Q9R1A7 whole entry, looked up): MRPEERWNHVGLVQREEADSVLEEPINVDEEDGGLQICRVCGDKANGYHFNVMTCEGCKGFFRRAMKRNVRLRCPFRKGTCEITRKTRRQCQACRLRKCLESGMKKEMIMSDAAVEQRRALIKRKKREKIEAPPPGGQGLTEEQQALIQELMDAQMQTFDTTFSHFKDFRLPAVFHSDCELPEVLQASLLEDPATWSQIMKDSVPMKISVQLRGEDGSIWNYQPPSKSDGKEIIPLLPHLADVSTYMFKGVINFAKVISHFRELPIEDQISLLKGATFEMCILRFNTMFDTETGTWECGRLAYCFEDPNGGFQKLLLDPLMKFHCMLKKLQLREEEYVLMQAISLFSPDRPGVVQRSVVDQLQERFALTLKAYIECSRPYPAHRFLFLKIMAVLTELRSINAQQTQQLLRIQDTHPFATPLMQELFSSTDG
compound,measurement,setting,value
[O]=[Cr](=[O])([OH])[O][Cr](=[O])(=[O])[OH],"activity, negative = cell killing",[1]; [5],-3.21%
same,"activity, negative = cell killing",[1]; [6],-22.8% and -5.59%
same,Potency,astro,inactive
O=c1[nH]cc(N(CCCl)CCCl)c(=O)[nH]1,"activity, negative = cell killing",[1]; [7],-11%
same,"activity, negative = cell killing",[1]; [5],-17.9%
same,"activity, negative = cell killing",[1]; [6],-21.9%
same,Potency,astro,inactive
C=CC[C@]1(O)CC[C@H]2[C@@H]3CCC4=CCCC[C@@H]4[C@H]3CC[C@@]21C,"activity, negative = cell killing",[1]; [6],-3.65%
same,Potency,[1]; tumour line A,12.6 µM (active)
same,Potency,astro,inactive
C/C(=C\c1csc(C)n1)[C@@H]1C[C@@H]2O[C@]2(C)CCC[C@H](C)[C@H](O)[C@@H](C)C(=O)C(C)(C)[C@@H](O)CC(=O)O1,"activity, negative = cell killing",[1]; [7],-25.2%
same,"activity, negative = cell killing",[1]; [5],-19.9%
same,Potency,[2],inactive
O=C(O)C(Cl)(Cl)Cl,"activity, negative = cell killing",[1]; [7],-5.78%
same,"activity, negative = cell killing",[1]; [5],4.24%
same,"activity, negative = cell killing",[1]; [6],3.74%
same,Potency,astro,inactive
same,max response,[3],6.71% and 3.85%
same,outcome,[4],inactive
CCCCNCC(O)c1ccc(O)cc1 (configuration not stated),"activity, negative = cell killing",[1]; [7],-14.1%
same,"activity, negative = cell killing",[1]; [5],-0.799%
same,"activity, negative = cell killing",[1]; [6],1.33%
same,Potency,astro,inactive
CC(C)(C)c1cc(O)ccc1O,"activity, negative = cell killing",[1]; [5],-24.6%
same,"activity, negative = cell killing",[1]; [6],3.11%
same,max response,[3],3.84% and -2.04% and 0.779%
C[C@H]1CC[C@@H]2[C@@H](C)[C@H]3[C@H](C[C@H]4[C@@H]5CC=C6CC(O[C@@H]7O[C@H](CO)[C@H](O)[C@H](O[C@@H]8O[C@H](CO)[C@@H](O)[C@H](O)[C@H]8O)[C@H]7O[C@H]7O[C@@H](C)[C@H](O)[C@@H](O)[C@H]7O)CC[C@]6(C)[C@H]5CC[C@]34C)N2C1 (some centres not stated),"activity, negative = cell killing",[1]; [6],-1.25%
same,Potency,[1]; tumour line B,22.4 µM (active)
same,Potency,astro,22.4 µM (active)
same,outcome,[4],inactive
O=C(NCNC(=O)NC1C(=O)NC(=O)N1CO)NC1C(=O)NC(=O)N1CO (configuration not stated),"activity, negative = cell killing",[1]; [7],-11.9%
same,"activity, negative = cell killing",[1]; [5],3.73%
same,"activity, negative = cell killing",[1]; [6],-7.65%
same,Potency,astro,inactive
COCC(C)N(C(=O)CCl)c1c(C)csc1C (configuration not stated),"activity, negative = cell killing",[1]; [7],-13.4%
same,"activity, negative = cell killing",[1]; [5],-11.3%
same,"activity, negative = cell killing",[1]; [6],-13.3%
same,Potency,astro,inactive
same,max response,[3],2.96%
C[C@H]1CCC[C@H](O)CCCCCc2cc(O)cc(O)c2C(=O)O1,"activity, negative = cell killing",[1]; [6],1.42%
same,Potency,[1]; tumour line A,12.6 µM (active)
same,Potency,[1]; tumour line D,35.5 µM (active)
same,Potency,astro,inactive
same,max response,[3],-2.32%
[2H]C([2H])([2H])[C@H](N)Cc1ccccc1,"activity, negative = cell killing",[1]; [7],-8.74%
same,"activity, negative = cell killing",[1]; [5],-8.54%
same,"activity, negative = cell killing",[1]; [6],-22.7%
same,Potency,astro,inactive
CN1[C@@H]2CC[C@H]1CC(OC1c3ccccc3CCc3ccccc31)C2 (some centres not stated),"activity, negative = cell killing","[1]; at 21.2 µM (top of the series), tumour line B",-28.8%
same,Potency,[1]; tumour line A,5.62 µM (active)
same,Potency,astro,inactive
O=C1OC2(c3cc(Br)c(O)cc3Oc3c2cc(Br)c(O)[c]3[Hg])c2ccccc21 (configuration not stated),"activity, negative = cell killing","[1]; at 20 µM (top of the series), tumour line C",-9.78%
same,Potency,[1]; tumour line A,14.1 µM (active)
same,Potency,astro,inactive
N#CN,"activity, negative = cell killing",[1]; [7],-13.5%
same,"activity, negative = cell killing",[1]; [5],-4.31%
same,"activity, negative = cell killing",[1]; [6],-5.37%
same,Potency,astro,inactive
same,max response,[3],6.95%
same,outcome,[4],inactive
c1ccc(C2(N3CCCC3)CCCCC2)cc1,"activity, negative = cell killing",[1]; [6],-27.4%
same,Potency,[1]; tumour line A,11.2 µM (active)
same,Potency,astro,inactive
C[N+]1(C)[C@@H]2CC[C@H]1CC(OC(=O)c1c[nH]c3ccccc13)C2 (some centres not stated),"activity, negative = cell killing",[1]; [7],-23.1%
same,"activity, negative = cell killing",[1]; [6],-27.7%
same,Potency,astro,inactive
[H+].[H+].[Hg+2].[O-]B([O-])[O-].[c-]1ccccc1,Potency,astro,2.82 µM (active)
O=[N+]([O-])C(Br)(CO)CO,"activity, negative = cell killing",[1]; [6],-7.96%
same,Potency,[1]; tumour line A,35.5 µM (active)
same,Potency,astro,22.4 µM (active)
same,outcome,[4],inactive
S=C=S,"activity, negative = cell killing",[1]; [7],-6.17%
same,"activity, negative = cell killing",[1]; [5],-16.5%
same,"activity, negative = cell killing",[1]; [6],-10.7%
same,Potency,astro,inactive
same,max response,[3],-0.686%
same,outcome,[4],inactive

# Source: PubChem BioAssay (NCATS)
